Sampled rows, rich in hits. Any-hit rate of the full collection: about 2.8%.
DRD3 antagonist: antagonists of human D3 dopamine receptor. actives 2.5% (n = 360,000). AID 652054. D3R cells, DiscoveRx beta-arrestin luminescence, antagonist mode; stronger effect = lower value. max response, negative = inhibition, %. P35462; in the data active = max response below about -50%; inconclusive = no clear call, values can overlap the other calls; also: % is scaled to controls: 0 for no effect and ±100 for the full control effect
Target sequence (P35462 whole entry, looked up): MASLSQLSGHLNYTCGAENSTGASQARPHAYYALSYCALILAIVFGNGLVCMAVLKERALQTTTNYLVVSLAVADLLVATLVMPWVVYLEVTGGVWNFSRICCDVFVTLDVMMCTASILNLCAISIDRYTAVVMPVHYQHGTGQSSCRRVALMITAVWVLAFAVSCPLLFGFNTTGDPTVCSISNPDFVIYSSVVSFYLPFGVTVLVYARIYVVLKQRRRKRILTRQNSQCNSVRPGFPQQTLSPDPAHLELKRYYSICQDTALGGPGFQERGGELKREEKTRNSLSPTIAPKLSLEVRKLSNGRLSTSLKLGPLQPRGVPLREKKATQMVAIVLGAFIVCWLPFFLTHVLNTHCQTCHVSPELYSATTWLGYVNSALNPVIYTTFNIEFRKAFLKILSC
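Cells expressing the human receptor were seeded at 1500 cells/well, incubated overnight at 37 degrees C in 5% CO2, then exposed to library compounds with dopamine controls for 90 minutes at 37 degrees C before luminescent detection.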
DRD3 agonist: D3 dopamine receptor (human) agonism; P35462; D3R DiscoveRx beta-arrestin cells, luminescence, 90 min; max activation, %; actives 0.58% (n = 410,000); AID 652048; in the data active = max activation above about 30%; also: 0% is about no effect
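Agonist-mode cell screen: cells plated at 1500/well and incubated overnight at 37 °C, then exposed to library compounds for 90 min at 37 °C. Detection reagent was added for 30–60 min at room temperature, and luminescence was read.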
RGS4 inhibitor: human RGS4 inhibition; P49798; Transcreener GDP fluorescence polarization, RGS4-accelerated GTP hydrolysis; Potency, µM (series often up to 114 µM), inactives show at the top dose activity change, negative = inhibition, actives largely listed as inhibitors; actives 0.039% (n = 390,000); AID 504845; active = well fitted inhibition curve with a large enough effect; inconclusive = small, poorly fitted or top-dose-only effect; inactive = no such curve, though single readings can be large or run the other way; also: potency is read from the fitted curve at half-maximal effect; % is scaled to controls: 0 for no effect and ±100 for the full control effect; nearly all actives have a fitted effect of over 75% in size
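MLSMR compounds (23 nl, pin-transferred) preincubated 10 min at room temperature with a 500nM (2x) first reagent, then RGS4 at 900nM (2x) plus Transcreener GDP mix added; fluorescence polarization (620/688 nm) read before and after 90 min at 30 °C.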
pAkt inh: inhibitors of Akt phosphorylation; Neuro2A IGF-stimulated pAkt S473 HTRF, 20 min; stronger effect = lower value; activity change, % for hits at 50 µM; actives 0.32% (n = 360,000); AID 651550; in the data active = activity change below about -80%; inconclusive = mostly about -51% to -80%; also: % is scaled to controls: 0 for no effect and ±100 for the full control effect
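Neuro2A cells (4,500/well, DMEM with 0.5% FBS) were treated with compound at a single 50 µM final concentration, stimulated with 6 nM IGF for 20 min at 37 °C, and lysed. Phospho-Akt Ser473 was read by HTRF as 665/615 ratio ×10^4.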
LDHA block: LDHA (human) enzyme inhibition; P00338; purified LDHA, NADH/diaphorase-resazurin fluorescence; stronger effect = lower value; activity change, % (values are at about 110 or 230 µM); actives 0.15% (n = 480,000); AID 1347041; in the data active = activity change below about -30%; inconclusive = mostly about -25% to -30%;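 also: plate controls were DMSO wells for no effect and wells without enzyme for full effect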
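Human LDH5 (2 nM) was incubated with 0.06 mM NADH and 0.2 mM pyruvate for 5 min at room temperature in Tris pH 7.4. Remaining NADH was coupled through diaphorase/resazurin, and resorufin fluorescence was read at 0 and 20 min.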
PI4K2A block: inhibitors of human PI4K2A; activity change, negative = inhibition, % at 76.9 µM; actives 0.13% (n = 420,000); AID 1346378; purified PI4K2A, ADP-Glo luminescence, 1 h; stronger effect = lower value; Q9BTU6; in the data active = activity change below about -50%; inconclusive = mostly about -30% to -49%;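 also: -100% = wells without enzyme as full effect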
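ADP-Glo luminescence measured ADP generated by PI4K2A enzyme (4 ug/mL before mixing) with 1.2 mM PI substrate (pre-mix) and 300 microM ATP (pre-mix). Tris pH7.5 buffer with MgCl2, Triton X-100; 1 h reaction at ambient temperature.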
* marks the source's active call; other numbers are inactive results; i = inactive; ? = inconclusive; / = no result given; [ ] = another dose, or the depositor's remark.

SMILES	DRD3 antagonist	DRD3 agonist	RGS4 inhibitor	pAkt inh	LDHA block	PI4K2A block
COc1ccc(OC)c(CN2CCCC(C(=O)c3sccc3C)C2)c1 (centres undefined)	-82*	-21	3%	i	-6	-7
CCCCN1CCC(O)(c2ccccc2)C(C(=O)c2ccccc2)C1 (centres undefined)	-65*	-10	-21%	i	-2	7
CCC(=O)OC1CCC2C3CCC4CC(=O)CCC4(C)C3CCC12C (centres undefined)	/	/	/	/	4	/
CN1CCN(Cc2ccc(Br)s2)CC1	-77*	-29	4%	i	?	-3
CC(=O)OCC(=O)[C@H]1CC[C@H]2[C@@H]3CC[C@H]4C[C@H](O)CC[C@]4(C)[C@H]3C(=O)C[C@]12C	-85*	-31	2%	i	-7	3
O=C(Cc1ccccc1)N1CCN(CC2CC3C=CC2C3)CC1 (centres undefined)	-23	-15	0%	i	-23	6
CCn1cc(C(=O)Cn2cnc3ccccc32)c2ccccc21	/	/	/	/	-1	/
C=C1C(=O)OC2CC(C)C3C=CC(=O)C3(C)C(O)C12 (centres undefined)	-75*	-26	?	i	-1	?
COc1ccccc1N1CCN(Cc2ccc3c(c2)OCO3)CC1	-87*	-35	15%	i	?	3
COc1ccccc1CNCCc1ccccc1	/	/	/	/	-6	/
COc1cc(/C=C2\C[C@H]3[C@@H]4CC=C5C[C@@H](N6CCCC6)CC[C@]5(C)[C@H]4CC[C@]3(C)[C@H]2O)cc(OC)c1OC	-70*	-28	?	i	5	-4
CC(=O)OC1(C)CCC2C3CCC4CC(=O)CCC4(C)C3CCC21C (centres undefined)	/	/	/	/	12	/
O=c1[nH]c(=S)n(Cc2ccco2)c(O)c1C=NCc1cccs1	-70*	-4	?	i	-1	-57*
COc1ccc(NC(=O)N(Cc2ccc3c(c2)OCO3)C2CCN(Cc3ccccc3)CC2)cc1	/	/	/	/	-2	/
O=C(NC(NC(c1ccccc1)C(Cl)Cl)C(Cl)(Cl)Cl)c1ccccc1 (centres undefined)	/	/	/	/	0	/
Cc1cc(C)cc(C(=O)OC2C[C@H]3CC[C@@H](C2)N3C)c1 (some centres undefined)	/	-6	i	/	/	/
CC(C)C[C@H]1C(=O)N2CCC[C@H]2[C@]2(O)O[C@](NC(=O)[C@@H]3C=C4c5cccc6[nH]cc(c56)C[C@H]4N(C)C3)(C(C)C)C(=O)N12	-76*	-9	?	i	43	-16
C=CCOC(=O)C1=C(C)OC(N)=C(C(=O)OCC)C12C(=O)Nc1ccccc12 (centres undefined)	/	/	/	/	14	/
COc1ccc(CCN(C)Cc2ccc(F)cc2F)cc1OC	-77*	-28	27%	i	?	3
COc1cc(Br)cc(CN2CCN(C)CC2)c1O	?	-57	-8%	i	8	-4
C[N+]1(C)CCC(OC(=O)C(c2ccccc2)c2ccccc2)CC1	-59*	-87	?	i	-17	-7
CN1C[C@H](C(=O)N[C@]2(C)O[C@@]3(O)[C@@H]4CCCN4C(=O)[C@H](Cc4ccccc4)N3C2=O)C=C2c3cccc4[nH]cc(c34)C[C@H]21	/	-11	/	/	/	/
CCOc1ccc(CN2CCCC(C(=O)c3ccccc3OC)C2)cc1 (centres undefined)	-81*	-23	-10%	i	0	-10
COc1ccc(CCNC(C)CCc2ccc(OC)cc2)cc1 (centres undefined)	-52*	-30	-12%	i	-8	3
COc1ccccc1N1CCNCC1	-17	-11	-4%[56.9 µM]	i	-4	3
SMILES	DRD3 antagonist	DRD3 agonist	RGS4 inhibitor	pAkt inh	LDHA block	PI4K2A block
Cc1ccsc1C(=O)C1CCCN(Cc2cc(C(C)C)n[nH]2)C1 (centres undefined)	-81*	-26	-23%	i	1	-16
Cc1ccsc1C(=O)C1CCCN(Cc2ccn[nH]2)C1 (centres undefined)	-62*	-22	8%	i	-3	-2
COc1ccc2c(c1OC)CN1CCc3cc4c(cc3C1C2)OCO4 (centres undefined)	-106*	-2	18%	i	-5	29
N#CC1c2ccccc2C=CN1C(=O)c1ccc(N(CCCl)CCCl)cc1 (centres undefined)	-81*	-7	/	i	-10	3
Cn1cc(C(=O)NCC(=O)NC(C)(C)C)c2ccccc21	/	/	/	/	-18	/
CSc1ccc(CN2CCN(C(=O)Cc3ccccc3)CC2)cc1	0	-6	1%	i	-24	8
